Among the data in ChEMBL document CHEMBL1961873, “Compounds: GSK PKIS; Assays: Nanosyn kinase panel” (2012) are inhibition values, retold here.

Where “and” joins values, the source holds several entries; their conditions need not be identical. Identical values can stand only once.
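Also: reported value is the mean inhibition, measured within the GSK PKIS screening panel.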

The target of this assay is Protein kinase C alpha type (Homo sapiens) (UniProt P17252). Particulars: at 1 µM.
On to `CCCNc1cccc(-n2ncc3c(N/N=C/c4ccncc4)ncnc32)c1`, for which the inhibition (as a rule, the change of the read-out against control, counted positive when it falls) was 1.45%.
With `O=C(O[C@H]1CN[C@H](C#Cc2cc3ncnc(Nc4ccc(OCc5cccc(F)c5)c(Cl)c4)c3s2)C1)N1CCOCC1` the figure was -4.52%.
With `Cc1cc(O)cc(C)c1/C=C/c1cncc(C(=O)OC(C)(C)C)c1` the figure was 0.77%; with `O=C(O[C@H]1CN[C@H](C#Cc2cc3ncnc(Nc4ccc5c(cnn5Cc5ccccc5)c4)c3s2)C1)N1CCOCC1`, -0.04%.
With `Cc1ccc(-c2cc3c(NC(=O)C4CC4)ncnc3o2)cc1` the figure was 0.92%; with `COc1cc(Nc2ncc(-c3ccccc3)o2)cc(OC)c1`, 1.72%.
As for `CCOc1ccc2c(-c3ccnc(Nc4cc(OC)cc(C(F)(F)F)c4)n3)cnn2n1`, the inhibition was determined as 5.31%.
With `COC(=O)Nc1nc2ccc(Oc3ccc(NC(=O)Nc4cc(C(F)(F)F)ccc4F)cc3)cc2s1` the figure was 9.89%; with `COC(=O)Nc1nc2cc(Oc3ccc(NC(=O)Nc4ccccc4)cc3)ccc2[nH]1`, 0.51%.
On to `CCn1c(-c2nonc2N)nc2cncc(C(=O)NCCNC)c21`, for which the inhibition was 58.2%.
As for `COc1ccc(Nc2ncc(-c3ccccc3)o2)cc1OC`, the figure is 4.51%.
As for `N#Cc1ccc2c(-c3ccnc(NC4CC4)n3)c(-c3ccc(F)cc3)nn2c1`, the figure is 1.24%.
With `Fc1cccc(COc2ccc(Nc3ncncc3C#Cc3ccccc3)cc2Cl)c1` the figure was 1.01%; with `CNC(=O)c1ncccc1Nc1nc(Nc2cc3c(cc2OC)CCCN3C(=O)CN(C)C)nc2[nH]ccc12`, 10.7%.
For the compound `NS(=O)(=O)c1cccc(N/C=C2\C(=O)Nc3ccccc32)c1`, the inhibition is 2.84%.
For the compound `CS(=O)(=O)CCNCc1ccc(-c2ccc3ncnc(Nc4ccc(OCc5ccccc5)cc4)c3c2)o1`, the inhibition amounted to 1.49%.
With `Cn1c(-c2nonc2N)nc2cnccc21` the figure was 2.7%; with `CS(=O)(=O)CCNCc1ccoc1-c1ccc2ncnc(Nc3ccc(OCc4ccccc4)cc3)c2c1`, 0.23%.
With `CN1CCN(Cc2ccc(-c3cc4ncnc(Nc5ccc(OCc6cccc(F)c6)c(Cl)c5)c4s3)o2)CC1` the figure was 1.87% and 2.52%.
With `CC(C)c1ccc(-c2cc(-c3c[nH]nc3-c3ccccn3)ccn2)cc1` the figure was 1.23%; with `Nc1ncnc2occ(-c3ccc(NC(=O)Nc4cc(C(F)(F)F)ccc4F)cc3)c12`, 0.52% and -0.37%.
Consider `COc1ccc2ncn(-c3cc(O[C@H](C)c4ccccc4C(F)(F)F)c(C(N)=O)s3)c2c1`, for which the inhibition came to 0.04%.
With `N#Cc1cccc(Nc2ncc(-c3ccccc3)o2)c1` the figure was 0.37%; with `CS(=O)(=O)Nc1ccc(-c2ccc3c(NC(=O)C4CC4)n[nH]c3c2)cc1`, 1.78%.
As for `Cc1nnc(-c2cccc(-c3ccc(C(=O)NCC4CC4)cc3)c2)o1`, the figure is 1.45%; as for `CC1(C)CC(n2cnc(-c3ccc(F)cc3)c2-c2ccnc(N)n2)CC(C)(C)N1`, 2.63%; as for `CC1=C(C(=O)Nc2ccc3[nH]nc(C)c3c2)C(c2ccc(C(F)(F)F)cc2)CC(=O)N1` (stereo unspecified), 7.98%.
Turning to `NC(=O)c1ccc2c(-c3ccnc(NCCCO)n3)c(-c3ccc(F)cc3)nn2c1`, the inhibition worked out at 11%.
With `COc1cc(N2CCN(C(C)C)CC2)ccc1Nc1nc(Nc2cccc3ncccc23)c2cc[nH]c2n1` the figure was 1.71%; with `FC(F)(F)CNc1nccc(-c2cnn3ncccc23)n1`, 2.56%; with `CCN1CCC(C(=O)Nc2n[nH]c3nnc(-c4cccc(F)c4F)cc23)CC1`, 0.27%.
